Results as given in PubChem BioAssay (NCI).
The panel holds about 83,000 compounds, 20% with a hit somewhere; the sample as a whole holds those more often.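 Single-concentration screen, 48 h exposure, 96-well plates. Endpoint: percent growth. Below 10 = active.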 Unmarked numbers belong to inactive results. Activity calls are given as the source filed them.

Experiments:
Assay in all cases: NCI-60 one-dose screen, 48 h (100 = growth as untreated, 0 = no growth, -100 = all killed)
Conditions in all cases: 10 µM unless noted
NCI-H23 lung = system: NCI-H23 lung
NCI-H322M lung = system: NCI-H322M lung
HOP-62 NSCLC = system: HOP-62 NSCLC
NCI-H460 lung = system: NCI-H460 lung
HOP-92 NSCLC = system: HOP-92 NSCLC
NCI-H522 lung = system: NCI-H522 lung
A549/ATCC NSCLC = system: A549/ATCC NSCLC
786-0 renal = system: 786-0 renal
COLO 205 colon = system: COLO 205 colon
DU-145 prostate = system: DU-145 prostate
K-562 leukemia = system: K-562 leukemia
MALME-3M melanoma = system: MALME-3M melanoma
MDA-MB-231 breast = system: MDA-MB-231 breast
RXF 393 renal = system: RXF 393 renal
SF-268 CNS = system: SF-268 CNS
SF-295 CNS = system: SF-295 CNS
SF-539 CNS = system: SF-539 CNS
UACC-257 melanoma = system: UACC-257 melanoma
M14 melanoma = system: M14 melanoma
HCT-15 colon = system: HCT-15 colon

Row | SMILES | growth (NCI-H23 lung) | growth (NCI-H322M lung) | growth (HOP-62 NSCLC) | growth (NCI-H460 lung) | growth (HOP-92 NSCLC) | growth (NCI-H522 lung) | growth (A549/ATCC NSCLC) | growth (786-0 renal) | growth (COLO 205 colon) | growth (DU-145 prostate) | growth (K-562 leukemia) | growth (MALME-3M melanoma) | growth (MDA-MB-231 breast) | growth (RXF 393 renal) | growth (SF-268 CNS) | growth (SF-295 CNS) | growth (SF-539 CNS) | growth (UACC-257 melanoma) | growth (M14 melanoma) | growth (HCT-15 colon)
1 | Cn1c(=O)n(C)c2cc(CNCCNc3ccnc4cc(Cl)ccc34)ccc21 | 95.3% | 95.4% | 78.1% | 2.02% (active) | 55.9% | 94.9% | 70.3% | 1.49% (active) | 55.1% | 74.8% | 5.18% (active) | 43.6% | 62.5% | 52.1% | 97.9% | -69.4% (active) | 58.9% | -61.8% (active) | -52.8% (active) | 9.62% (active)
2 | CCN(CCO)CCNc1ccc(C)c2sc3cc(Cl)ccc3c(=O)c12 | 59.6% | 47% | 38.5% | -75.9% (active) | 4.54% (active) | 50.2% | 24.6% | -60.1% (active) | -80.9% (active) | 16.9% | -43.6% (active) | -27.8% (active) | -42.8% (active) | 5.22% (active) | 44.6% | 12.5% | 73.1% | -49.8% (active) | -74.2% (active) | -44.9% (active)
3 | O=C(Nc1ccc(N2CCNCC2)cc1)c1[nH]ncc1Nc1ncnc2sc3c(c12)CCC3 | -68.6% (active) | -33.2% (active) | -76.2% (active) | -81.8% (active) | -56.7% (active) | -50.3% (active) | -71.4% (active) | -81.4% (active) | -77.2% (active) | -92.4% (active) | -62.7% (active) | -75.9% (active) | -84.9% (active) | -90.8% (active) | -72.3% (active) | -77.2% (active) | -98.8% (active) | 26% | -91.1% (active) | -85.7% (active)
4 | COc1ccc(Cn2c(Br)c3c(c2-c2cc(OC)c(OC)c(OC)c2)CCc2sc(NC(C)=O)nc2-3)cc1 | 66.1% | 63% | 60.3% | 31.2% | 65.5% | 13.4% | 52.8% | 54.1% | 20.8% | 66.7% | 15.4% | -6.05% (active) | 62.6% | 32.3% | 37.1% | 3.53% (active) | 23.1% | 48% | 47.9% | 51.9%
5 | O=C(Nc1ccc(I)cc1F)c1cc(Cl)ccc1O | 1.96% (active) | 8.59% (active) | 2.14% (active) | 4% (active) | -15.8% (active) | -17.1% (active) | 7% (active) | -7.97% (active) | 42.8% | 13.8% | 8.14% (active) | -28.9% (active) | -17.6% (active) | 1.47% (active) | 5.87% (active) | -62.8% (active) | 2.65% (active) | -18.1% (active) | -22% (active) | 2.58% (active)
6 | O=[N+]([O-])c1cc2c(ccc3occc32)o1 | 39.5% | 61% | 63.5% | -28.2% (active) | 26.6% | 25.7% | 26.1% | 71.3% | -24.1% (active) | -7.23% (active) | 11.9% | -33.1% (active) | 17.3% | -2.62% (active) | 18.5% | -34.9% (active) | 33.5% | -20.1% (active) | -8.26% (active) | 12.1%
7 | O=C1C(Cl)=C(NCc2ccco2)C(=O)c2ccccc21 | 37.3% | 115% | 37% | 54.5% | 103% | 75.9% | 47.4% | 113% | 84.8% | 15.6% | 70.6% | 54.6% | 68.1% | 101% | 103% | 75.8% | 115% | 58.7% | 77.4% | 81.3%
8 | COc1ccc(C2=Nn3c(NN)nnc3SC2)cc1 | 95.9% | 95.2% | 104% | 112% | 105% | 75.5% | 87.2% | 104% | 108% | 103% | 83.3% | 109% | 103% | 95.8% | 100% | 106% | 95.6% | 84.3% | 113% | 114%
